# Sm TGR block: blocks Schistosoma mansoni thioredoxin glutathione reductase. Q962Y6. purified TGR, DTNB reduction, TNB absorbance 405 nm. Potency, µM (top dose mostly 114 µM), without a hit: at the highest dose activity change, negative = inhibition, usual class: inhibitors. 360,000 tested, 3% active. AID 485364; note: potency is the fitted concentration of half-maximal effect; nearly all actives have a fitted effect of over 60% in size
#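 TGR 20 nM + NADPH 100 uM (dispensed conc.), cpd preinc 15 min RT; start with NADPH (500 uM addition) then DTNB (15 mM addition). Kinetic TNB absorbance, 405 nm filter. Four-parameter Hill fit across titration.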
# Vaccinia Venus: vaccinia inhibition (Venus reporter); Vaccinia virus Venus reporter expression, fluorescence; Potency, µM (series often up to 36.5 µM), without a hit: top-dose activity change, negative = inhibition, actives largely listed as inhibitors; 330,000 tested, 0.46% active; AID 720580; calls by dose curve; tested in A549 cells; note: potency is the fitted concentration of half-maximal effect; nearly all actives have a fitted effect of over 30% in size
# FMDV inh: foot and mouth disease virus antiviral activity. AID 1159524. FMDV antiviral cell-based qHTS. 410,000 tested, 1.2% active. Potency, µM (doses to about 57.9 µM), inactives show top-dose activity change, negative = inhibition, most hits filed as inhibitors; calls by dose curve; tested in HEK293T cells; note: read-out not given here; potency is the fitted concentration of half-maximal effect; nearly all actives have a fitted effect of over 45% in size
# HCMV inh: blocks human cytomegalovirus replication. activity change, negative = inhibition, % at 57.5 µM. HFF cells, HCMV-luciferase reporter, 72 h; stronger effect = lower value. 410,000 tested, 4.5% active. AID 1259415; in the data active = activity change below about -60%; inconclusive = no clear call, values can overlap the other calls; inactive = above about -39%
#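 Luciferase read-out from HCMV-luciferase-infected HFFs (MOI 1 PFU/cell) 72 h post infection at 37C; compounds added after 16 h cell attachment; activity normalized between buffer-only basal and Salinomycin (10uM) inhibitor controls.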
# HCV inhibitor: inhibitors of hepatitis C virus infection | AID 651820 | Potency, µM (highest dose often 41.8 µM), for the others: at the top dose activity change, negative = inhibition, most hits filed as inhibitors | Huh7.5.1 HCVcc-Cre infection, luciferase reporter, 44 h | 340,000 tested, 3.4% active; note: potency is the fitted concentration of half-maximal effect
#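 After 44 h co-culture of compound, cells and HCVcc-Cre (~0.5 moi), substrate is added for 15 min at room temperature and luciferase measured over 15 sec. Cells were seeded at 1,000/well and pre-cultured 4 h.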
# Vaccinia mCherry: vaccinia inhibition (mCherry reporter). 310,000 tested, 0.63% active. AID 720579. Potency, µM (top dose mostly 36.5 µM), without a hit: at the highest dose activity change, negative = inhibition, actives largely listed as inhibitors. Vaccinia virus mCherry reporter infection, fluorescence; calls by dose curve; tested in A549 cells; note: potency is the fitted concentration of half-maximal effect; nearly all actives have a fitted effect of over 35% in size
# The depositor's hits bear a star; i = inactive; ? = inconclusive; · = no result given; + = active, no number; ! = a repeat was not active; [ ] = remark or other dose. Rows were chosen to be rich in hits. Some 9.3% of all compounds tested hit in one or more screens of this group. Unless noted, calls come from the whole dose curve; as a rule, active = well fitted curve in the direction sought with a large enough effect; inconclusive = small, poorly fitted or top-dose-only effect, or another doubt; inactive = no such curve, though single readings can be large; an effect the other way counts as inactive or inconclusive. % is set by controls: 0 for no effect and ±100 for the full control effect.
SMILES,Sm TGR block,Vaccinia Venus,FMDV inh,HCMV inh,HCV inhibitor,Vaccinia mCherry
Cc1ccc(CNC(=O)CCCn2nc(C)c3c(C)n(-c4ccccc4)nc3c2=O)cc1,-7%,-10%,7.1µM*!,?,?,-25%
Cc1ccc(-n2nc(C)c3c2OC(N)=C(C#N)C3c2ccco2)cc1 (centres undefined),40µM*,0%,55%,90,3%,·
CCOC(=O)c1cc(-c2ccc(C)cc2)nn1Cc1ccccc1,0%,0%,51%,80,·,-7%
COc1ccc(C(=O)c2c(C(F)(F)F)oc3c2C(=O)c2ccccc2C3=O)cc1,-16%,4µM*,?,·,1.6µM*,·
CCCNc1nc(-c2ccccc2)c(C(=O)OCC)cc1C#N,-3%,?,?,?,3.2µM*,·
Cc1cc(C)c(NC(=O)/C=C\C(=O)O)c(Cl)c1,35µM*,-3%,-8%,-14,13%,0%
O=C(Nc1ccccc1)c1cccn(Cc2ccccc2)c1=O,6%,-9%,3%,-31,10µM*,i
Cc1nn(C)cc1NC(=O)c1ccc(Br)o1,-1%,-5%,4%,-32,2%,-14%
Cc1cc(C)c(-c2csc(NC(=O)C3=NN(c4ccccc4)C(=O)CC3)n2)c(C)c1,-7%,·,?,-25,-22%,·
Cc1cccc2cc(C#N)c(SCCN3CCCCC3)nc12,·,-29%,-30%,·,?,-4%
Cc1ccccc1-n1nc2c(c1NC(=O)c1cc3ccccc3oc1=O)CS(=O)(=O)C2,-26%,·,-11%,-17,?,·
Cc1ccc(NC(=O)C2CCCN2S(=O)(=O)c2ccc3nc(-c4ccccc4)[nH]c3c2)cc1F (centres undefined),-1%,-19%,?,-84*,·,-21%
O=C(N/N=C/c1ccco1)c1cccc(NC(=O)c2cccc(Cl)c2)c1,-20%,-8%,8%,30,-8%,?
O=[N+]([O-])c1cc(-c2nc(-c3ccco3)no2)ccc1NCc1ccccc1,35µM*,-5%,37%,31,·,-7%
COc1ccc(C(=O)c2ccc(N3CCN(C(=O)c4ccc(F)cc4)CC3)c(F)c2)cc1Br,?,-17%,?,-88*,?,-8%[1.46 µM]
N/C(Cc1ccc([N+](=O)[O-])cc1)=N\OC(=O)COc1ccccc1Cl,-10%,4%,20%,-102*,2%,-12%
O=C1CC(Nc2ccc(N3CCOCC3)cc2)C(=O)N1c1cccc(C(F)(F)F)c1 (centres undefined),28µM*,-4%,-15%,·,?,-19%
COc1ccc(OC)c(S(=O)(=O)Nc2cc3c(cc2N2CCCC2)n(C)c(=O)c(=O)n3C)c1,32µM*,-1%,1%,4,-8%,i
COCc1ccc(C(=O)N2CCCC(C(=O)c3ccc(SC)cc3)C2)s1 (centres undefined),0%,-23%,?,-87*,·,-2%
O=C(CN1CCCCCC1)Nc1ccc([N+](=O)[O-])cc1Cl,-32%,-1%,-5%,?,-9%,i
O=C(c1nc[nH]c1C(=O)N1CCN(c2ccccc2)CC1)N1CCN(c2ccccc2)CC1,-7%,-15%,-24%,0,3.5µM*,-10%
O=C(CCc1ccncc1)NC1CCCc2c1cnn2-c1ccc(F)cc1F (centres undefined),-24%,-12%,?,-73*,13µM*,-4%
CCOC(=O)c1ccc(N=c2sc(C(=O)OC)cc(=O)n2Cc2ccco2)cc1,-26%,-7%,0%,-27,22µM*,i
CC(C)(c1ccccc1)c1ccc(OCCN2CCOCC2)cc1,15%,·,-28%,19,-3%,·
CO[C@@]1(NC(=O)CSCC#N)C(=O)N2C(C(=O)O)=C(CSc3nnnn3C)CSC21 (some centres undefined),·,-2%,-10%,·,·,-6%
SMILES,Sm TGR block,Vaccinia Venus,FMDV inh,HCMV inh,HCV inhibitor,Vaccinia mCherry
C[C@@H](NC(=O)c1[nH]cnc1C(=O)Nc1ccc(Cl)cc1)c1ccccc1,2%,?,-4%,-70*,?,?
Fc1ccc(-n2nnnc2-c2cnc(-c3cccs3)nc2C(F)(F)F)cc1,-27%,·,16µM*,-86*,10µM*,·
O=c1cc(CO)oc(CN2CCN(c3cccc(C(F)(F)F)c3)CC2)c1O,-9%,-12%,-18%,39,7%,-11%
Cc1onc(-c2ccccc2Cl)c1C(=O)OCC(=O)N1CCC(C)CC1,·,·,42%,-10,14%,·
Cc1ccc(C(=O)NCCN2C3=NC[C@@H](Cc4ccccc4)N3C[C@H]2Cc2ccc(O)cc2)cc1Br,-16%,?,-21%,?,-9%,-13%
Cc1ccc(-c2c(C(=O)N(C)Cc3ccccc3)oc(=O)c3ccccc23)cc1,-2%,-14%,-2%,-65*!,0%,-13%
O=C(NCc1cccs1)C(=O)c1cn(CC(=O)N2CCCC2)c2ccccc12,5%,-12%,12%,0,-8%,-3%
COC(=O)C(C)Sc1nc2c(cnn2-c2ccccc2)c(=O)[nH]1 (centres undefined),10%,-3%,-13%,2,-9%,-13%
O=C(O)c1ccc(-n2ncc3c2/C(=C/c2cccc([N+](=O)[O-])c2)CC3)cc1,-23%,·,69%,67,-2%,·
O=C(COc1ccccc1)NCC(=O)N1CCCC(C(F)(F)F)C1 (centres undefined),·,2%,-3%,-5,4%,-10%
COc1cc(OC)c(NC(=O)c2ccoc2C)cc1Cl,-2%,·,1%,19,?,·
O=C(N/N=C/c1ccc(F)c(F)c1)c1cccc(S(=O)(=O)N2CCCCC2)c1,-6%,·,-24%,-22,5%,·
COc1cccc(-n2nnc3c(=O)n(Cc4ccc(Br)cc4)cnc32)c1,-19%,-14%,48%,34,?,-24%
Cc1cc(C)c(NC(=O)CS)c(Cl)c1,?,-16%,-19%,-31,5%,-29%
COc1ccc2c(c1)-c1nc(/N=C/c3ccccc3O)sc1CC2,-1%,-17%,-7%,7,10µM*,-7%
CC(=O)Nc1cc2nn(-c3ccccc3)nc2cc1Cl,-11%,-21%,35%,140,2%,i
CCC(CO)Oc1cc(NCc2cccc(C)c2)c2ncn(C(C)C)c2c1 (centres undefined),·,-14%,-12%,-76*,?,?
COc1ccc(NS(=O)(=O)c2ccc(NC(=S)NC(=O)c3ccc(Br)cc3)cc2)nn1,40µM*,-11%,6%,21,5%,-6%
Cc1ccc(NC2=C/C(=N/S(=O)(=O)c3cccs3)c3ccccc3C2=O)cc1C,-3%,-12%,-18%,62,8%,i
O=S(=O)(c1ccccc1)c1nc(-c2ccco2)oc1N1CCOCC1,11%,-10%,10%,-7,?,-15%
CC(C)=CCC/C(C)=C/CNC(=O)C[C@H]1C[C@H](C(=O)N2CCOCC2)[C@@]2(C)c3[nH]c4cc(CCC(=O)N(C)C)ccc4c3CCN2C1=O,·,-27%,-26%,-9,?,?
Nc1n[nH]c2cc(=O)n(-c3cccc(C(F)(F)F)c3)nc12,22µM*,·,-7%,?,-2%,·
CC12CCC(=O)N1C(C(=O)NNC(=O)COc1ccc(Br)cc1)CS2 (centres undefined),-4%,-11%,-18%,5,25%,-15%
